Measurements: PubChem BioAssay AID2242 (National Center for Advancing Translational Sciences (NCATS), 2010)
Screen size: about 200,000 compounds; about 720 (0.36%) were called active. Inconclusive results (about 8%) are left out. The call rests on the fitted dose curve; in most records, active means well fitted activation curve with a large enough effect; inconclusive means small, poorly fitted or top-dose-only effect, or effect the other way, or another doubt; inactive means flat fitted curve, though single readings scatter. This is one part of the list.

biological target: Lysosomal alpha-glucosidase (Homo sapiens) (UniProt P10253); experiment: qHTS Assay for Activators of Human alpha-Glucosidase as a Potential Chaperone Treatment of Pompe Disease; details: purified enzyme, 4-MU-alpha-glucoside fluorescence, 20 min; series mostly up to 76.9 µM; further: nearly all actives have a fitted effect of over 80% in size
Source text: NIH Chemical Genomics Center [NCGC] NIH Molecular Libraries Probe Production centers Network [MLPCN] MLPCN Grant: 1R03MH084841-01 Assay Submitter (PI): Wei Zheng NCGC Assay Overview: Alpha-glucosidase is responsible for hydrolysis of terminal, non-reducing 1,4-linked alpha-D-glucose residues with release of alpha-D-glucose. It is a lysosomal hydrolase that is required for the degradation of a small percentage (1-3%) of cellular glycogen in human. Deficiency of this enzyme results in glycogen-storage disease type II (GSDII), also referred to as Pompe disease, an autosomal recessive disorder. Structurally normal glycogen is accumulated in lysosomes and cytoplasm in affected patients, primarily in muscle tissues. Excessive glycogen storage within lysosomes may interrupt normal functioning of other organelles and leads to cellular injury. In turn, this leads to enlargement and dysfunction of the entire organ involved (eg, cardiomyopathy and muscle weakness). It has reported that the improper folding and trafficking of alpha-glucosidase resulting from the genetic mutations may account for a significant number of Pompe patients. […] We optimized this alpha-glucosidase assay in 1536-well plate format for identifying the novel small molecule inhibitors with the structures other than the sugar analogs in order to develop the new pharmacological chaperones, but are also able to detect potential activators. In conjunction with assays against alpha-galactosidase (AID 1467), fluorogenic false positive compounds can be identified.
NCGC Assay Protocol Summary: This is a fluorogenic enzyme assay with 4-methylumbelliferyl-alpha-D-[…] as the substrate and human alpha-glucosidase as the enzyme preparation. Upon the hydrolysis of this fluorogenic substrate, the resulting product, 1. 4-methyllumbelliferone, can be excited at 365 nm and emits at 440 nm which can be detected by a standard fluorescence plate reader. Data were normalized to the controls for basal activity (without enzyme) and 100% activity (with enzyme). In the AC50 values were determined from concentration-response data modeled with the standard Hill equation. Assay buffer: 50 mM citric acid (titrated with potassium phosphate to pH 5.0), 0.005% Tween-20, pH 5.0. (pH 5.0 is an optimal condition for this enzyme assay) 1536-well assay protocol for the human alpha-glucosidase: (1) Add 2 ul/well of enzyme (4 nM final) (2) Add 23 nL compounds in DMSO solution. The final titration was 0.7 nM to 77 uM. (3) Add 1 ul of substrate (400 uM final) (4) Incubate at room temperature for 20 min. (5) Add 2 ul stop solution (1M NaOH and 1M Glycine mixture, pH 10) (6) Detect the assay plate in a ViewLux plate reader (PerkinElmer) with Ex=365 nm and Em=440nm. Keywords: Alpha-glucosidase, Pompe Disease, pharmacological chaperone, chaperone therapy, high throughput screening, alpha-glucosidase inhibitor, MLSMR, MLSCN, NIH Roadmap, qHTS and NCGC
Potency means the concentration at half of the fitted maximal effect.

Potency, active:
COc1cc(OC)c(-c2nc3ccccc3s2)cc1OC 35.5 µM, CCN(CC)Cc1c(O)c(Cl)cc2c(C)cc(=O)oc12 35.5 µM, O=C(Oc1ccc2c3c(c(=O)oc2c1)CCCC3)c1cccs1 35.5 µM, COC(=O)C1=CN(Cc2cccs2)C=C(C(=O)OC)C1c1ccc(OC)cc1OC 35.5 µM, Cc1ccc(N2N=C(c3ccc(F)cc3)CC2c2ccco2)cc1 (stereo not drawn) 28.2 µM, CCN(CC)C(=O)c1cc2c(=O)n3ccccc3nc2s1 31.6 µM, Nc1cccc2nc3ccccc3cc12 28.2 µM, CC1=C(C#N)C(c2cccnc2)C2=C(CC(C)(C)CC2=O)N1 (stereo not drawn) 28.2 µM, CCCn1nc(C(=O)Oc2ccc3c(C)cc(=O)oc3c2)c2ccccc2c1=O 35.5 µM, CCOC(=O)c1c(C)nc(C)c(C(=O)OCC)c1-c1ccccc1 31.6 µM, CC(=O)Nc1nc2ccc(-c3nc4ccccc4o3)cc2s1 25.1 µM, COc1cccc2c(=O)c3c(cnn3C)n(C)c12 31.6 µM, CN(C)c1oc(/C=C/c2ccccc2)nc1C#N 31.6 µM, N#Cc1cc2c(=O)n3ccccc3nc2n(-c2ccccc2Cl)c1=O 35.5 µM, CCn1cc(-c2ccnc3cc(C(=O)O)nn23)c(C)n1 39.8 µM, CC(C)CCNc1nc(-c2ccco2)c2c(c1C#N)CCCC2 31.6 µM, Cc1cc(C)[n+](-c2ccc(C(C)C)cc2)c2[nH]c(=O)[nH]c(=O)c12 35.5 µM, CCCCc1cc(=O)oc2c(CN(CC)CC)c(O)c(Cl)cc12 35.5 µM, Cc1nc2ccc(S(=O)(=O)Nc3ccc(-c4nc5cccnc5s4)cc3)cc2s1 35.5 µM, Nc1c(Cl)cc(Cl)cc1C(=O)OCC(=O)N1CCOCC1 31.6 µM, Cc1c(O)ccc2c3c(c(=O)oc12)CCC(C)C3 (stereo not drawn) 35.5 µM, COCCn1c(N)c(C(=O)NCC2CCCO2)c2nc3ccccc3nc21 (stereo not drawn) 35.5 µM, CC(=O)Oc1ccc2c(C)c(CC(C)O)c(=O)oc2c1 (stereo not drawn) 39.8 µM, COC(=O)c1ccc2nc(Nc3nc4ccc(F)cc4s3)sc2c1 12.6 µM, CSCCC(NC(C)=O)C(=O)Oc1ccc2c3c(c(=O)oc2c1)CCCC3 (stereo not drawn) 35.5 µM, N#Cc1cc2c(=O)n3ccccc3nc2n(-c2ccc(Cl)cc2)c1=O 35.5 µM, C=CCN(c1ccccc1)S(=O)(=O)c1cccc(C(=O)Oc2ccc3c(C)cc(=O)oc3c2)c1 35.5 µM, CCc1cc(=O)n2c([nH]c3ccccc32)c1C#N 28.2 µM, COCCn1c(=O)[nH]c2cc(C(=O)NCc3cccnc3)ccc2c1=O 35.5 µM, Cc1oc2cc(O)ccc2c(=O)c1Oc1ccc2ccccc2c1 39.8 µM, CC(=O)Oc1cc(OC(C)=O)c2c(C)cc(=O)oc2c1 35.5 µM, CCc1cc(=O)oc2c(CN3CCCC3)c(O)c(Cl)cc12 39.8 µM, CCN1CCN(C(c2cc3cc4c(cc3[nH]c2=O)OCO4)c2nnnn2C(C)(C)CC)CC1 (stereo not drawn) 39.8 µM, Cc1ccc(S(=O)(=O)Nc2ccc(-c3nc4ccc(C)cc4s3)cc2)cc1 35.5 µM, N#Cc1c(N)n(CCNC(=O)c2ccccc2)c2nc3ccccc3nc12 7.94 µM, Fc1cccc(-n2c(-c3ccco3)nc3nc4ccccc4nc32)c1 6.31 µM, CCCCCn1c(-c2ccco2)nc2nc3ccccc3nc21 39.8 µM, CCCCn1c2nc3ccccc3nc2c2c(=O)n(-c3ccccc3)cnc21 35.5 µM, COc1ccccc1C1CC(c2ccco2)=NN1c1ccccc1 (stereo not drawn) 31.6 µM, N#Cc1c(-c2ccccc2F)cc(-c2cccnc2)nc1N 35.5 µM, CCCCC[n+]1cccc2c3ccccc3ccc21 35.5 µM, COCCNC(=O)c1c(N)n(-c2ccccc2)c2nc3ccccc3nc12 39.8 µM, COC(=O)c1c(N)n(-c2ccc(NC(C)=O)cc2)c2nc3ccccc3nc12 28.2 µM, CCCCN(CC)CCNC(=O)CCC(=O)Nc1ccc2nc(N3CCN(C)CC3)cc(C)c2c1 28.2 µM, CCc1cc2c(=O)c(Oc3ccccc3F)c(C)oc2c(CN(C)C)c1O 35.5 µM, COCCn1c(N)c(S(=O)(=O)c2cccs2)c2nc3ccccc3nc21 35.5 µM, COc1ccc2cc3cc(C(=O)NCCN4CCN(Cc5ccccc5)CC4)oc3nc2c1 28.2 µM, CCOC(=O)c1c(N)n(CC(C)NC(=O)C2CC2)c2nc3ccccc3nc12 (stereo not drawn) 35.5 µM, Nc1ccc(-c2nc3ccc(N)cc3[nH]2)cc1 39.8 µM, CCn1c(=N)c(C(=O)NCCCOC)cc2c(=O)n3cccc(C)c3nc21 28.2 µM, CCCCC(NS(=O)(=O)c1ccc(C)cc1)C(=O)Oc1ccc2c3c(c(=O)oc2c1)CCC3 (stereo not drawn) 31.6 µM, Cc1c(C)c2cc(Cl)c(O)c(CN(C)C)c2oc1=O 39.8 µM, O=C(c1cc2c(s1)-c1ccccc1OC2)N1CCc2ccccc2C1 35.5 µM, Cc1ccc2c(c1)Cc1nc3ccccc3nc1-2 35.5 µM, COc1cc(C2NC(=S)NC(c3ccccc3)=C2C(C)=O)cc(Br)c1OCC(N)=O (stereo not drawn) 28.2 µM, Cc1cc(NCCCn2ccnc2)n2c(nc3ccccc32)c1C#N 35.5 µM, CCCc1cc(=O)oc2c(CN3CCOCC3)c(O)ccc12 31.6 µM, CC(=O)Oc1ccc2cc(-c3nc4ccccc4n3C)c(=O)oc2c1 35.5 µM, Clc1ccc(/C=C/c2nc3ccccc3[nH]2)c(Cl)c1 35.5 µM, CCCCc1cc(=O)oc2c(CN3CCCC3)c(O)c(Cl)cc12 31.6 µM, CCCCCn1c(=O)[nH]c2cc(C(=O)O)ccc2c1=O 35.5 µM, COc1ccc2cc3cc(C(=O)NCc4cccnc4)oc3nc2c1 31.6 µM, COC(=O)C1=CN(C(C)C)C=C(C(=O)OC)C1c1cccc(OC)c1 28.2 µM, CCCc1cc(=O)oc2c(CN3CCN(C)CC3)c(O)c(Cl)cc12 35.5 µM, CN(C)CCNc1oc(/C=C/c2ccccc2)nc1C#N 35.5 µM, CCOC(=O)c1cc2c(=O)n3ccccc3nc2n(CCCOC)c1=NC(=O)C(C)(C)C 35.5 µM, C=CCn1c(N)c(C(=O)OCCC)c2nc3ccccc3nc21 35.5 µM, Cc1cc(C)[n+](-c2ccc(F)cc2)c2[nH]c(=O)[nH]c(=O)c12 35.5 µM, CCOP(=O)(OCC)c1nc(/C=C/c2ccccc2)oc1NCc1ccc(OC)cc1 35.5 µM, CCCN(CC(=O)Nc1ccc(Cl)cc1Cl)C(=O)/C=C/c1cc(OC)ccc1OC 31.6 µM, Nc1ccccc1-c1nnc(-c2ccc(-c3ccccc3)cc2)o1 35.5 µM, Nc1c(C(=O)NCCN2CCOCC2)c2nc3ccccc3nc2n1CCc1ccccc1F 39.8 µM, CNc1nnc(-c2ccc(N(C)C)cc2)s1 35.5 µM, CCC(=O)c1ccc(/C=C/c2nc3ccccc3n2C)o1 35.5 µM, O=C(Cc1cc(=O)oc2cc(O)ccc12)NCC1CCC(C(=O)O)CC1 (stereo not drawn) 35.5 µM, O=C(Oc1cc2oc(=O)c3c(c2cc1Cl)CCCC3)c1cccs1 31.6 µM, COC(=O)C1=CN(C2CC2)C=C(C(=O)OC)C1c1ccc(C(=O)OC)cc1 35.5 µM, COc1ccc2cc3cc(C(=O)NCc4ccco4)oc3nc2c1 31.6 µM, CCOC(=O)c1c(N)n(CCOC(=O)c2cccs2)c2nc3ccccc3nc12 31.6 µM, N#Cc1c(N)n(CCNC(=O)c2cccs2)c2nc3ccccc3nc12 35.5 µM, CC(=O)c1ccc(-c2cccs2)s1 35.5 µM, CN1c2ccccc2-c2nc3ccccc3n2C1c1ccco1 (stereo not drawn) 39.8 µM, Cc1ccc(-c2nn(-c3ccccc3)cc2/C=C/C(=O)Nc2nccs2)cc1 35.5 µM, C=CCn1c(N)c(C(=O)OC(C)(C)C)c2nc3ccccc3nc21 35.5 µM, OCCN(CCO)c1ccc2ccccc2c1 35.5 µM, COC(=O)C1=CN(CCCN2CCCC2=O)C=C(C(=O)OC)C1c1ccccc1C(F)(F)F 28.2 µM, COC(=O)c1cc2c(=O)n3ccccc3nc2n(C)c1=N 25.1 µM, CCOC(=O)c1cnc2cc3c(cn2c1=O)CCCC3 28.2 µM, N#Cc1c(-c2ccco2)cc(-c2cccnc2)nc1N 28.2 µM, c1ccc(C[n+]2cccc3c4ccccc4ccc32)cc1 39.8 µM, O=C(c1cc2c(=O)n3ccccc3nc2s1)N1CCc2ccccc2C1 44.7 µM, Cc1ccc2sc(-c3ccc(NC(=O)/C=C\C(=O)O)cc3)nc2c1 39.8 µM, CCOC(=O)c1cc2c(=O)n3ccccc3nc2n(CCOC)c1=NC(=O)C(C)(C)C 35.5 µM, CCCc1cc(=O)oc2c(CN3CCCC3)c(O)c(Cl)cc12 35.5 µM, Nc1ccc(-c2nc3ccc(C(=O)O)cc3s2)cc1 35.5 µM, CCCNC(=O)c1c(N)n(-c2cccc(OC)c2)c2nc3ccccc3nc12 35.5 µM, CNC(=O)c1cc2ccc(OC)cc2oc1=O 28.2 µM, CSc1nc2n(n1)C(c1ccccn1)C1=C(CC(C)(C)CC1=O)N2 (stereo not drawn) 35.5 µM
